Screening data from PubChem BioAssay.
An excerpt weighted towards active compounds, which were near 3.2% of everything screened.
RGS12 GoLoco inh-1: qHTS Assay for Inhibitors of RGS12 GoLoco Motif Activity (Red Fluorophore) | Guanine nucleotide-binding protein G(i) subunit alpha-1 (Homo sapiens), P63096 | Gai1:RGS12 GoLoco peptide FP, rhodamine, 10 min | Potency, µM (titrated, usually from 61.6 µM), actives largely listed as inhibitors | hit rate 0.44% among 230,000 | AID 880, 2007; active = well fitted inhibition curve with a large enough effect, not every such curve was filed as active; inactive = no such curve, though single readings can be large or run the other way; also: nearly all actives have a fitted effect of over 30% in size
Target sequence (P63096 whole entry, looked up): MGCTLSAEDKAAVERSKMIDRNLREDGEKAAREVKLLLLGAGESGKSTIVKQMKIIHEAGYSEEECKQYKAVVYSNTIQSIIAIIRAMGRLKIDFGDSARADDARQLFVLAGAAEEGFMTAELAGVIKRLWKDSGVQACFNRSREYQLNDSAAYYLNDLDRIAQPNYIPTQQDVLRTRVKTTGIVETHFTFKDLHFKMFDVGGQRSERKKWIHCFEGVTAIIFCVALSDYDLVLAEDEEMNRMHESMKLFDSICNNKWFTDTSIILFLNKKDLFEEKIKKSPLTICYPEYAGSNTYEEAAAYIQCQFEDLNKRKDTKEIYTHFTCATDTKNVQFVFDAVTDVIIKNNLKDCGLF
Tau fluor counter: Counterscreen qHTS for Inhibitors of Tau Fibril Formation, Fluorescence Polarization; tau K18 P301L Alexa594 fluorescence, heparin fibrillization; Potency, µM (series often up to 57.7 µM); hit rate 0.93% among 280,000; AID 1463, 2008; also: nearly all actives have a fitted effect of over 55% in size
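Human tau K18 P301L (15 uM unlabeled, 0.24 uM Alexa 594-labeled) in 100 mM sodium acetate pH 7 with 20 uM heparin, 6 hr at 37 C. ThT 30 uM added, 1 hr ambient; Alexa 594 FP and total fluorescence read at 555/632 nm.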
Tau fibril ThT: qHTS for Inhibitors of Tau Fibril Formation, Thioflavin T Binding; Microtubule-associated protein tau (Homo sapiens), P10636; recombinant tau K18 P301L (four-repeat tau fragment), heparin-induced fibrillization, ThT fluorescence; Potency, µM (top dose mostly 57.4 µM), actives largely listed as inhibitors; hit rate 2.1% among 270,000; also: nearly all actives have a fitted effect of over 55% in size
Target sequence (P10636 561-689 P618L limits assumed): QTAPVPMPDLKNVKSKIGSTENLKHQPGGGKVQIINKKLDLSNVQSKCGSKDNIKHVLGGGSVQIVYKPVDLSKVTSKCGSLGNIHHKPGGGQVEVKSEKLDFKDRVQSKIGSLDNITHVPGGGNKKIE
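Heparin-induced fibrillization of the P301L-mutant K18 repeat-domain fragment of human tau was followed by ThT binding in quantitative high-throughput format.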
TRb-SRC2 inh: qHTS for Inhibitors of the Interaction of Thyroid Hormone Receptor and Steroid Receptor Coregulator 2. Potency, µM (titrated, usually from 106 µM), usual class: inhibitors. hit rate 0.065% among 280,000. TRbeta-SRC2 peptide binding, fluorescence polarization; receptor liganded with 1 µM T3. Thyroid hormone receptor beta (Homo sapiens), P10828; also: nearly all actives have a fitted effect of over 50% in size
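Fluorescence polarization of 20 nM Texas Red SRC2 peptide with 0.6 uM human TRb ligand-binding domain, in Tris buffer with 1uM T3 and 5% DMSO. Incubated 5 hr ambient; normalized to unbound and bound controls.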
TR SRC2 fluor cs: Total Fluorescence Counterscreen for Inhibitors of the Interaction of Thyroid Hormone Receptor and Steroid Receptor Coregulator 2 | hit rate 0.29% among 280,000 | TRb/SRC2 Texas Red total fluorescence interference | Potency, µM (doses to about 106 µM) | AID 1479, 2009; active = well fitted curve in either direction with a large enough effect; inconclusive = small, poorly fitted or top-dose-only effect
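Human TRβ ligand-binding domain (0.6 uM) and Texas Red SRC2 peptide (20 nM) in Tris buffer with 1 uM T3 and 5% DMSO were incubated with pinned compound for 5 hr at ambient temperature. Total fluorescence was computed as S + 2P (555/632 nm).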
Tau fibril FP: qHTS for Inhibitors of Tau Fibril Formation, Fluorescence Polarization; Microtubule-associated protein tau (Homo sapiens), P10636; hit rate 0.39% among 280,000; K18 P301L tau heparin fibrillization, Alexa594 FP, 6 h; AID 1468, 2008; Potency, µM (top dose mostly 57.7 µM), hits mostly inhibitors; also: nearly all actives have a fitted effect of over 55% in size
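Quantitative HTS format: compounds meet 15 uM recombinant K18 P301L tau and Alexa 594-tau tracer in 100 mM sodium acetate pH 7; 20 uM heparin triggers fibrillization at 37 C over 6 hr; FP gives the signal.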
RGS12 GoLoco inh-2: Confirmation qHTS Assay for Inhibitors of RGS12 GoLoco Motif Activity (Red Fluorophore); shares compounds with RGS12 GoLoco inh-1; Gai1/rhodamine-RGS12 GoLoco peptide fluorescence polarization; Potency, µM (titrated, usually from 57.1 µM), usual class: inhibitors; hit rate 50% among 110; AID 2390, 2010
Numbers stand for hits; 0 = inactive; ? = inconclusive; - = no result shown; ! = not active in a repeat; [ ] = remark or other dose. Unless noted, calls follow the shape of the dose curve; as a rule, active = well fitted curve in the direction sought with a large enough effect; inconclusive = small, poorly fitted or top-dose-only effect, or another doubt; inactive = no such curve, though single readings can be large; an effect the other way counts as inactive or inconclusive.

SMILES	RGS12 GoLoco inh-1	Tau fluor counter	Tau fibril ThT	TRb-SRC2 inh	TR SRC2 fluor cs	Tau fibril FP	RGS12 GoLoco inh-2
O=C1c2cccc3c(O)ccc(c23)C(=O)N1Cc1ccccc1	11µM	?	?	0	0	0	11µM
CO[C@H]1OC2O[C@@]3(C)CC[C@H]4[C@H](C)CC[C@@H]([C@H]1C)[C@@]24OO3 (stereo partly specified)	0	-	-	0	0	-	-
Cc1ccc(NC(c2nnc(-c3ccccc3)o2)c2ccccc2F)c(Cl)c1 (stereo unspecified)	-	0	0	0	0	0	-
O=C1c2ccc3c4c(ccc(c24)C(=O)N1CCCCO)C(=O)N(CCCCO)C3=O	25µM	0	0	0	0	0	11µM
Cc1cc2nc3c(=O)n(C4CCCCC4)c(=O)[nH]c3nc2cc1N	0	0	0	0	0	0	?
CCOc1ccc(-c2nnc(SCC(=O)NC3CCCCC3)nc2-c2ccc(OCC)c(OC)c2)cc1OC	-	0	0	0	0	0	-
COc1ccccc1N1C(=O)C=C(Sc2nc(C)cc(C)n2)C1=O	1.4µM	0	?	0	0	?	?
O=C(N/N=C/c1ccc(-c2cccc([N+](=O)[O-])c2)o1)c1cccs1	0	0	?	0	0	0	-
CCCCNc1ccc2c3c(cccc13)C(=O)N(CCCC)C2=O	14µM	?	?	0	0	?	14µM
CCOc1ccc(N(CC(=O)N/N=C/c2ccc(OC(C)C)cc2)S(C)(=O)=O)cc1	10µM	0	0	0	0	0	0[0.0121 µM]
Cc1ccc(NC(=O)CSc2nnc(-c3ccc(S(=O)(=O)N4CCOCC4)cc3)n2C)cc1	0	0	0	0	0	0	0
COc1cc(OC)c(C2CC(=O)N3CN(c4ccc(C)cc4)CSC3=C2C#N)cc1OC (stereo unspecified)	8.9µM	0	28µM	0	0	?	?
Cc1ccc(N2CSC3=C(C#N)C(c4cccs4)CC(=O)N3C2)cc1 (stereo unspecified)	0	0	?	0	0	?	-
CCc1n(CC(O)COCc2ccccc2)c2ccccc2[n+]1C (stereo unspecified)	3.2µM	0	0	0	0	0	16µM
COc1ccc(/C=C(/C#N)c2nc(-c3ccc(-c4ccccc4)cc3)cs2)cc1OC	-	0	?	?	?	?	-
COc1ccccc1CNc1ncnc2ccc(-c3cccc(NS(C)(=O)=O)c3)cc12	0	-	-	-	-	-	-
O=C(COc1ccc(Cl)cc1)N1CCN(Cc2ccc3c(c2)OCO3)CC1	22µM!	0	0	0	0	0	0[0.0121 µM]
C[n+]1cc2c3c(ccc2c2ccc4cc5c(cc4c21)OCO5)OCO3	14µM!	18µM[quencher]	28µM	0	0	?	25µM
Cc1n(CC(O)COC2CCCCC2)c2ccccc2[n+]1C (stereo unspecified)	7.1µM	0	0	0	0	0	16µM
O=C(Nc1ccc(Cl)cc1)N1CCN(Cc2ccc3c(c2)OCO3)CC1	0	0	0	0	0	0	-
CCOc1ccc(-c2cc(N)n(S(=O)(=O)c3ccc(OC)c(OC)c3)n2)cc1	0	?	0	0	0	0	-
CC(OCc1ccccc1)C(NC(=O)OC(C)(C)C)C(=O)NC1COC2CC(n3cc(F)c(=O)[nH]c3=O)OC12 (stereo unspecified)	-	-	-	0	0	-	-
COc1ccc(S(=O)(=O)Nc2nc3ccccc3nc2Nc2ccc3c(c2)OCO3)cc1	0	?	?	0	0	0	-
CCOCc1cnc(C)nc1NCC(=O)c1c(C)n(C)c2ccc(OC)cc12	5µM	0	?	0	0	0	25µM
Cc1nn(C)c(Oc2ccccc2)c1/C=N/OCc1ccc(C(=O)OC(C)(C)C)cc1	-	-	-	0	0	-	-
Cc1nc(NC2CCCCC2)c2nc(-c3ccccc3)n(CCCN3CCCCC3C)c2n1 (stereo unspecified)	0	0	0	0	0	0	-
